In the library only some 12% were active in any assay of this set; here they are far more common.
HP1b binding inh: inhibitors of HP1-beta chromodomain binding to methylated histone tails; P83916; AlphaScreen HP1-beta / biotin-H3K9me3 peptide binding; Potency, µM (doses to about 114 µM), for inactives: at the top dose activity change, negative = inhibition, usual class: inhibitors; hit rate 0.56% among 390,000; AID 540317; also: nearly all actives have a fitted effect of over 70% in size
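HP1-beta protein (50 nM final) preincubated 30 min at room temperature with biotinylated H3(1-18)K9me3 peptide (50 nM) in PBS pH 7.4, 0.01% Tween-20, then compound added for 30 min. AlphaScreen streptavidin donor/nickel chelate acceptor beads (10 ug/mL final), 30 min dark, luminescence read.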
L3MBTL1 inh: L3MBTL1 (human) inhibition | hit rate 0.66% among 230,000 | AlphaScreen L3MBTL1–H3K9me1 peptide binding | Potency, µM (doses to about 57.1 µM), inactives show at the highest dose activity, negative = inhibition, most hits filed as inhibitors | Q9Y468 | AID 485360; also: % is scaled to controls: 0 for no effect and ±100 for the full control effect; nearly all actives have a fitted effect of over 60% in size
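First, the protein-peptide complex forms for 30 min at room temperature (L3MBTL1 50 nM, biotinylated H3K9me1 peptide 75 nM). Next, compounds are pin-transferred and incubated 30 min. Finally, AlphaScreen beads are added and read after 30 min.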
JMJD2A Tudor inh: inhibitors of human JMJD2A Tudor domain; AlphaScreen JMJD2A-Tudor / H3K4me3 peptide binding; Potency, µM (series often up to 114 µM), without a hit: at the top dose activity change, negative = inhibition, usual class: inhibitors; hit rate 4.4% among 390,000; also: % is scaled to controls: 0 for no effect and ±100 for the full control effect; nearly all actives have a fitted effect of over 50% in size
Sfp PPTase inh: Sfp phosphopantetheinyl transferase inhibition. Biochemical Sfp PPTase activity, qHTS. hit rate 3.5% among 310,000. Q9F4F7. AID 1490. Potency, µM, for inactives: largest response in the series, negative = inhibition, most hits filed as inhibitors;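 also: the enzyme is Sfp with the accession as filed and its product quenches rhodamine fluorescence; 0% = enzyme reaction without inhibitor and -100% = no enzyme wells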
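Compounds were incubated with enzyme (final 15 nM) for 15 min at room temperature before substrate addition started the reaction. Fluorescence at 525 nm excitation, 598 nm emission was recorded immediately and after 30 minutes.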
BAZ2B inh: blocks human BAZ2B. AlphaScreen BAZ2B-H3K14Ac peptide displacement. hit rate 4.4% among 360,000. Potency, µM (titrated, usually from 114 µM), without a hit: top-dose activity change, negative = inhibition, usual class: inhibitors. AID 504333. Q9UIF8; also: % is scaled to controls: 0 for no effect and ±100 for the full control effect; nearly all actives have a fitted effect of over 60% in size
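AlphaScreen luminescence quantifies BAZ2B engagement of H3K14Ac peptide; the protein and biotinylated peptide are both at 50 nM final, buffer PBS pH 7.4 with 0.01% Tween-20, all steps at room temperature.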
G9a block: G9a (human) methyltransferase inhibition; Q96KQ7; hit rate 8.8% among 350,000; AID 504332; Potency, µM (doses to about 102 µM), without a hit: top-dose activity, negative = inhibition, hits mostly inhibitors; G9a H3K9 monomethylation, AlphaScreen, 2 h; also: % is scaled to controls: 0 for no effect and ±100 for the full control effect; nearly all actives have a fitted effect of over 75% in size
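G9a (20 nM) was preincubated 15 min with compound, then reacted 2 h at room temperature with 500 nM biotin-H3K9 peptide and 20 µM SAM. Monomethyl-H3K9 detected by AlphaScreen using anti-H3K9me1 antibody.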
Starred values were filed as active, the others as inactive; [ ] = dose if it differs, or a comment. Calls follow the shape of the dose curve; as a rule, active = well fitted curve in the direction sought with a large enough effect; inconclusive = small, poorly fitted or top-dose-only effect, or another doubt; inactive = no such curve, though single readings can be large; an effect the other way counts as inactive or inconclusive. Potency is read from the fitted curve at half-maximal effect.

How did CCOC(=O)c1c(NC(=O)c2c(N)n(CCCOC)c3nc4ccccc4nc23)sc2c1CCCC2 do in these assays?
HP1b binding inh: -10%; L3MBTL1 inh: -6%; JMJD2A Tudor inh: -14%; Sfp PPTase inh: 56µM*; BAZ2B inh: -31%; G9a block: 4%

How did CC(C)[C@H](NC(=O)[C@H](CCC(=O)O)NC(=O)[C@H](Cc1ccccc1)NC(=O)[C@@H](C)NC(=O)[C@@H](N)Cc1ccc(O)cc1)C(=O)N[C@H](C(=O)NCC(N)=O)C(C)C do in these assays?
Sfp PPTase inh: 8%

Results for CCC(=Nc1cccc(C(F)(F)F)c1)c1c(O)n(C)c(=O)n(C)c1=O ?
HP1b binding inh: 35%; L3MBTL1 inh: 10%; JMJD2A Tudor inh: 7%; Sfp PPTase inh: -7%; BAZ2B inh: -15%

Results for CCCN(CCC)c1c([N+](=O)[O-])cc(C(F)(F)F)cc1[N+](=O)[O-] ?
Sfp PPTase inh: 4%

What do the screens show for `O=C1NC(=O)N(CCc2ccc(F)cc2)C(=O)/C1=C/c1ccco1`?
HP1b binding inh: 35µM*; JMJD2A Tudor inh: 40µM*; Sfp PPTase inh: 50µM*; BAZ2B inh: 10µM*; G9a block: 10µM*

What do the screens show for `CC1=C(C(=O)O)N2C(=O)C(NC(=O)Cc3ccccc3)C2SC1` (configuration not stated)?
HP1b binding inh: 42%; JMJD2A Tudor inh: 8%; Sfp PPTase inh: 10µM*; BAZ2B inh: -29%; G9a block: 10µM*

Results for COc1cc(C2c3cc4c(cc3C(O)C3COC(=O)C23)OCO4)cc(OC)c1O (configuration not stated) ?
Sfp PPTase inh: -9%; G9a block: -32%[2.33 µM]

Results for CC(C)N(Cc1ccccc1)C(=O)CCS(=O)(=O)c1ccc2c(c1)oc(=O)n2C ?
HP1b binding inh: 51%; JMJD2A Tudor inh: -4%; Sfp PPTase inh: 4%; BAZ2B inh: -19%; G9a block: 71µM*

What do the screens show for `CCN(CCCNS(=O)(=O)c1ccc2c(c1)oc(=O)n2C)c1cccc(C)c1`?
HP1b binding inh: inconclusive; L3MBTL1 inh: -25%; JMJD2A Tudor inh: 16µM*; Sfp PPTase inh: -10%; BAZ2B inh: -32%; G9a block: 14µM*

What do the screens show for `CCCCCCOc1ccc(CN2CCN(CC)CC2)cc1`?
HP1b binding inh: 0%; JMJD2A Tudor inh: -31%; Sfp PPTase inh: -1%; BAZ2B inh: inconclusive; G9a block: 56µM*

What do the screens show for `Cc1nn(C)c(C)c1P(=S)(c1c(C)nn(C)c1C)N(C)C`?
HP1b binding inh: -4%; L3MBTL1 inh: -10%; JMJD2A Tudor inh: -11%; Sfp PPTase inh: -13%; BAZ2B inh: -30%; G9a block: 14µM*

What do the screens show for `CN(C)c1ccc([P+](=O)c2ccc(N(C)C)cc2)cc1`?
HP1b binding inh: 6%; JMJD2A Tudor inh: -17%; Sfp PPTase inh: 5%; BAZ2B inh: -28%; G9a block: -3%

What do the screens show for `CN1CC[C@@]2(CCCN(C(=O)c3ccncc3)C2)C1`?
Sfp PPTase inh: 12%; G9a block: -21%[12.7 µM]

How did C=C1C2C[C@]3(C4CC5[C@@]6(C)CC[C@H](O)[C@@]5(C3CC2=O)C4[N+]([O-])(CC)C6)[C@@H]1O (some centres not stated) do in these assays?
Sfp PPTase inh: 10%

How did O=C(NCc1ccccc1)c1cccc(Nc2nc3ccccc3n3nnnc23)c1 do in these assays?
HP1b binding inh: inconclusive; JMJD2A Tudor inh: -27%; BAZ2B inh: -16%; G9a block: 5%[59 µM]

Results for COc1ccc(Cn2c(O)c(C=NCCN3CCOCC3)c(=O)[nH]c2=O)cc1 ?
HP1b binding inh: 41%; L3MBTL1 inh: -4%; JMJD2A Tudor inh: -5%; Sfp PPTase inh: 1%; BAZ2B inh: -4%; G9a block: 40µM*

How did COC(=O)CSc1nc2sc3c(c2c(=O)n1C1CCCCC1)CCN(C)C3 do in these assays?
Sfp PPTase inh: 56µM*; BAZ2B inh: -30%; G9a block: 45µM*

Results for S=c1[nH]nc(-c2ccc3ccccc3n2)n1-c1ccc2c(c1)OCCO2 ?
HP1b binding inh: 8%; L3MBTL1 inh: 30%; JMJD2A Tudor inh: 45µM*; Sfp PPTase inh: -2%; BAZ2B inh: inconclusive

What do the screens show for `COC(=O)Cn1cc(/C=C2\C(=O)NC(=O)N(c3ccc(OC)cc3)C2=O)c2ccccc21`?
HP1b binding inh: -5%; JMJD2A Tudor inh: 4%; Sfp PPTase inh: -23%; BAZ2B inh: -4%; G9a block: 28%[0.501 µM]

How did CC(=O)[C@@H]1CC[C@@H]2[C@@H]3CCC4=CC(=O)CC[C@@]4(C)[C@H]3CC[C@]21C do in these assays?
Sfp PPTase inh: 7%; G9a block: 22%[21.5 µM]

How did O=C1NC(=O)N(Cc2ccc(F)cc2)C(=O)/C1=C\c1ccc([N+](=O)[O-])s1 do in these assays?
HP1b binding inh: inconclusive; JMJD2A Tudor inh: 20µM*; Sfp PPTase inh: 40µM*; BAZ2B inh: 35µM*; G9a block: 6.3µM*

Results for Cc1nn(-c2ccccc2)c2c1P(=O)(O)/C(=C1\N(C)c3ccccc3C1(C)C)C=N2 ?
HP1b binding inh: 37%; L3MBTL1 inh: 5%; JMJD2A Tudor inh: -17%; Sfp PPTase inh: -10%; BAZ2B inh: -8%; G9a block: inconclusive

Results for COc1ccc2c(c1)CC1(CN2C)C(=O)NC(=O)N(CCc2ccccc2)C1=O (configuration not stated) ?
HP1b binding inh: 38%; L3MBTL1 inh: 2%; JMJD2A Tudor inh: -32%; Sfp PPTase inh: -6%; BAZ2B inh: inconclusive; G9a block: 11µM*

How did CCn1c(P(C)(=O)O)nc2ccccc21 do in these assays?
HP1b binding inh: 4%; L3MBTL1 inh: 4%; JMJD2A Tudor inh: inconclusive; Sfp PPTase inh: -13%; BAZ2B inh: -9%; G9a block: 4%[59 µM]

What do the screens show for `Cc1ccc2[nH]c(C)c(CCNCc3ccco3)c2c1`?
HP1b binding inh: -9%[57 µM]; JMJD2A Tudor inh: inconclusive; Sfp PPTase inh: 4%; BAZ2B inh: inconclusive; G9a block: inconclusive

How did CC1(C)C(C(Cl)Cl)C2(Cl)C(Cl)C(Cl)C1(Cl)C2(Cl)Cl (configuration not stated) do in these assays?
Sfp PPTase inh: -4%
